TbREL1 primary: TbREL1 inhibition, primary screen; hit rate 0.49% among 89,000; inhibition, % at 9.66 µM; TbREL1 RNA ligation, FRET fluorescence; P86926;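 active = inhibition above the mean inhibition across all screened compounds plus 3 SD, cut at about 11% in these data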
TbREL1 confirm: TbREL1 inhibition, confirmation. shares compounds with TbREL1 primary. TbREL1 RNA ligation, FRET fluorescence. inhibition, % at 9.66 µM. hit rate 37% among 390;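 active = mean inhibition across replicates above a set limit taken from the earlier primary screen, cut at about 11% in these data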
A number is an active result; . = inactive. Only a selection was taken, and hits are over-represented in it overall.

SMILES | TbREL1 primary | others
CCOC(=O)[C@]12Cc3cc4ccccc4cc3[C@H]1N(Cc1ccccc1)C(=O)c1ccccc12 | .
c1ccc(Cc2cnc(N3CCNCC3)nc2)cc1 | .
CN1CCN(c2ccc(N)cc2)CC1 | 16.8 | TbREL1 confirm=.
COC(=O)[C@@]1(O)c2c(oc3cccc(O)c3c2=O)C=C[C@H]1O | .
CN1CCN(c2ccc(NC(=O)C(C)(C)C)cc2)CC1 | .
O=C(NC(Cc1ccccc1)P(=O)(O)Oc1ccccc1)OCc1ccccc1 (centres undefined) | .
CCC(C)NC(=O)c1c(N)n(CC2CCCO2)c2nc3ccccc3nc12 (centres undefined) | 37.3 | TbREL1 confirm=28.9
Cc1ccc(C(O)(C(=O)OC(C)C)C(O)c2ccccc2)cc1 (centres undefined) | .
C=CCN1Cc2ccccc2-n2nncc2C1 | .
Cc1cccn2c(NCC3CCCO3)c(C(C)C)nc12 (centres undefined) | .
CC(C)C(NC(=O)OCc1ccccc1)P(=O)(Oc1ccccc1)Oc1ccccc1 (centres undefined) | .
CCOC(=O)[C@]12Cc3cc(OC)ccc3[C@H]1N(C(C)C)C(=O)c1cc(OC)ccc12 | .
CCCCn1c(N)c(C(=O)OCCOC)c2nc3ccccc3nc21 | .
CO[C@H]([C@H](C)/C=C/N(C)C=O)[C@@H](C)C(=O)CC[C@H](C)[C@H](O)[C@H](C)[C@H]1OC(=O)/C=C/C(C)=C/[C@H](O)[C@H](OC)C[C@@H]2C=CC[C@@H](C[C@H](OC)[C@@H](CO)[C@@H](OC)C[C@@H](OC)[C@@H]1C)O2 | .
O=C(O)c1cc2ccccc2n1C1CCN(Cc2ccccc2)CC1 | .
C[C@H](NC(=O)OCc1ccccc1)[P+](=O)O | .
S=P(c1ccccc1)(c1ccccc1)c1c[n+](Cc2ccccc2)c2ccccn12 | .
Cc1ccccc1CN1Cc2cnnn2-c2ccccc2C1C#N (centres undefined) | 11 | TbREL1 confirm=.
CCC(C)NC(=O)c1c(N)n(CCCOC)c2nc3ccccc3nc12 (centres undefined) | 44.5 | TbREL1 confirm=35.9
O=C(NC1CC1)c1cn(Cc2ccccc2)nc1-c1ccccc1 | .
CC(c1ccccc1)n1cc(C(=O)NC2CCCC2)nn1 (centres undefined) | .
Clc1cccc(N2Cc3cc(N4CCOCC4)ccc3-n3nncc3C2)c1 | .
COc1ccc(-c2ccc3c(c2)CN(c2cccc(Cl)c2)Cc2cnnn2-3)cc1 | 15.4 | TbREL1 confirm=.
O=C(NC1CN2CCC1CC2)c1cc(-c2ccc(Cl)cc2)nc2ccccc12 (centres undefined) | .
CCCCn1c(NC(=O)c2ccco2)c(C(=O)OCC)c2nc3ccccc3nc21 | 34 | TbREL1 confirm=45
CCOC(=O)CC1c2ccccc2-n2nncc2CN1C (centres undefined) | .
CCC(C)OC(=O)c1c(N)n(Cc2cccs2)c2nc3ccccc3nc12 (centres undefined) | .
N#CCCn1cc(C(=O)Nc2ccc([N+](=O)[O-])cc2)c(-c2ccccc2)n1 | .
CCCCOCCCn1c(N)c(C(=O)OCCOC)c2nc3ccccc3nc21 | .
Cc1cc(N2CCNC[C@H]2C)ccc1N1CC[C@@H](O)C1 | .

Screens (PubChem)
